The values that follow come from PubChem BioAssay AID463173 (ICCB-Longwood Screening Facility, Harvard Medical School, 2010).

Screen size: about 52,000 compounds; about 1,700 (3.3%) were called active. No stated cut-off is given here; in the data, active means survival mostly below about 52% (no sharp cut-off); inactive means mostly above about 56%. The entries come from a sample that favours actives as a whole.

The test system of the experiment is Wild type. The experiment can be described thus: growth inhibition of S. aureus wild type versus tarO mutant, primary screen, teichoic acid synthesis inhibitors, RN4220, OD600 (AID 463173). The conditions noted are these: S. aureus RN4220 wild type/DeltatarO growth, OD600, 18 h, hits give low values, screened at 18.75 µg/mL (by protocol).
Regarding `COc1ccc(-c2nn3c(=O)cc(CN4CCN(C(=O)/C=C/c5ccccc5)CC4)nc3s2)cc1`, the survival was 72% (inactive).
Consider `Cc1cccc(Nc2nc(-c3ccccc3)nc3ccccc23)c1`, for which the survival is -1% (active).
With `CCOc1ccccc1NC(=O)C(CC)n1c(C(=O)OC)cc2occc21` (centres undefined) the figure was 0% (active).
`CCOC(=O)c1c(Nc2cccc(C)c2)nnc(-c2ccccc2)c1-c1ccccc1`: the survival was 0% (active).
Take `COc1ccc(OC)c(CNS(=O)(=O)c2ccc(-c3cc(C(F)(F)F)on3)s2)c1`: the survival was -6% (active).
In the case of `O=C(CCS(=O)(=O)c1cccs1)Nc1ccc(C(=O)Nc2ccccc2F)cc1`, the survival was 135% (inactive).
For `Cc1cccc(C)c1-n1ncc(C(=O)NCCCN2CCCCC2)c1C1CCN(C(=O)OC(C)(C)C)CC1`, the survival was 85% (inactive).
Consider `Cc1ccc(NC(=O)Cn2c(=O)n(Cc3ccco3)c(=O)c3sc4ccccc4c32)cc1C`, for which the survival was 126% (inactive).
Take `CCc1ccc(CNC(=O)C2COc3ccc(OC)cc3C2)cc1` (centres undefined): the survival was 93% (inactive).
Turning to `Cc1ccc2nc(-c3ccncc3)c(Nc3ccccc3C)n2c1`, the survival was 101% (inactive).
Take `CCCN1CCN(CCCNC(=O)c2ccc3c(c2)sc2nc(-c4ccc(OCC)cc4)cn23)CC1`: the survival is 36% (inactive).
The result for `CCC(=O)N1CCc2cc(S(=O)(=O)NC(Cc3ccccc3)C(=O)NCc3ccc(F)cc3)ccc21` (centres undefined) reads 83% (inactive).
As to `CC(NC(=O)c1ccccc1)c1n[nH]c(=S)n1C` (centres undefined), the survival was 109% (inactive).
On to `CCCOC(=O)c1cccc(Nc2nc(C(=O)OCC)nc3ccccc23)c1`, for which the survival was 44% (inactive).
With `O=C(NCc1ccccc1)C(=O)NCC(c1cccnc1)N1CCN(c2ccccc2)CC1` (centres undefined) the figure was 82% (inactive); with `CCN(C(=O)CSc1nc2ccccc2n1Cc1cc(C)ccc1C)c1ccccc1`, 72% (inactive); with `CCn1c2ccccc2c2cc(CN3CCN(Cc4ccc(OC)c(OC)c4)CC3)ccc21`, 14% (active).
Turning to `COc1ccccc1C(=O)NCCSc1c(C)[nH]c2ccccc12`, the survival was 52% (inactive).
For the compound `CCCn1c(=O)c2sccc2n2c(CCCC(=O)N3CCN(c4ccc(OC)cc4)CC3)nnc12`, the survival was 99% (inactive).
With `CCNC(=O)c1cnc2c(-c3ccccc3)c(C)nn2c1C` the figure was 0% (active).
As for `O=C(Nc1ccc(F)cc1)c1ccc(CN2CC(=O)N3CCCCC3C2=O)cc1` (centres undefined), the survival is -6% (active).
As for `CCCCOC(=O)c1ccc(NC(=O)C2(c3cccs3)CCOCC2)cc1`, the survival was 72% (inactive).
With `CC(C)n1nnnc1SCC(=O)OC1CCCCC1` the figure was 127% (inactive); with `COc1cc(OC)cc(C(=O)N2CCC(c3ccncc3)CC2)c1`, 69% (inactive); with `COc1ccc(S(=O)(=O)NCCc2csc(-c3ccc(F)cc3)n2)cc1F`, 81% (inactive).
Take `CCCc1ccc(OCC(=O)Nc2sc(C(=O)OCC)c(C)c2C(=O)OCC)cc1`: the survival was 92% (inactive).
With `CC(C)N(C(=O)Cn1cc(S(=O)(=O)Cc2ccc(Br)cc2)c2ccccc21)C(C)C` the figure was 80% (inactive).
With `Cc1cc(C)n(-c2nc3ccccc3nc2Nc2ccc(Cl)cc2Cl)n1` the figure was 86% (inactive); with `O=C(Nc1cc(-c2ccc(F)c(F)c2)no1)c1ccccc1F`, 92% (inactive); with `O=C(Nc1ccc(C(=O)OCc2cc(=O)n3nc(C4CC4)sc3n2)cc1)c1ccccc1`, 70% (inactive).
Take `COC(=O)C1CCN(S(=O)(=O)c2cc3c4c(c2)C(C)C(=O)N4CCC3)CC1` (centres undefined): the survival is 125% (inactive).
With `Fc1ccc(C(NCCc2ccc(Cl)cc2)c2nnc(-c3ccccc3Cl)o2)cc1` (centres undefined), the survival was 11% (active).
Take `CCCCN(C)CCCNC(=O)c1cc(-c2ccc(Br)s2)nc2ccccc12`: the survival is 26% (active).
For `Cc1ccc(C)c(NC(=O)C(CC(C)C)N2Cc3ccccc3C2=O)c1` (centres undefined), the survival is 159% (inactive).
For `COc1ccc(-c2onc(C)c2C)cc1S(=O)(=O)N1CCc2ccccc21`, the survival was 1% (active).
The result for `Cc1cc(S(=O)(=O)Nc2ccc3oc4c(c3c2)CCCC4)ccc1Cl` reads 46% (inactive).
Take `O=C(CCSCc1cccc(Cl)c1)N1CCN(c2ccc(Cl)cc2)CC1`: the survival was 80% (inactive).
Regarding `Fc1ccc(CNc2cc(-c3ccccc3)nc3nncn23)cc1`, the survival is 29% (inactive).
For `CC1CCc2c(sc3ncnc(NCCOCCO)c23)C1` (centres undefined), the survival was 106% (inactive).
On to `CCCC(=O)Nc1ccc(NC(=O)c2sc3ccccc3c2Cl)cc1`, for which the survival was 128% (inactive).
Turning to `CCc1cccc(NC(=O)C2CCN(S(=O)(=O)c3cccc(-c4noc(C)n4)c3)CC2)c1`, the survival is 80% (inactive).
The result for `Cc1nc2c(C(=O)NCCc3ccccc3)cnn2c(C)c1Cc1c(F)cccc1Cl` reads 71% (inactive); that for `CCOc1ccccc1CNC(=O)Cn1ncn2nc(-c3cccs3)cc2c1=O`, 93% (inactive).
As to `COc1ccc(-c2cc(C(F)(F)F)nc(NCCc3ccccc3)n2)cc1`, the survival is -2% (active).
Turning to `CCOC(=O)N1c2ccccc2Sc2ccccc21`, the survival is 95% (inactive).
Regarding `CCCCc1nn2c(=O)cc(COC(=O)c3ccccc3C)nc2s1`, the survival is 72% (inactive).
As to `CCCS(=O)(=O)Nc1cc2c(cc1NCc1ccccc1)n(C)c(=O)n2C`, the survival is 82% (inactive).
With `Cc1cccc(NC(=O)c2ccc3oc(=O)c(S(=O)(=O)c4ccc(F)cc4)cc3c2)c1C`, the survival is 127% (inactive).
With `COc1cc(CNc2ccc3c(c2)ncn3C(C)C)cc(OC)c1OC` the figure was 66% (inactive).
Take `CCOC(=O)c1c(S(=O)(=O)NCC(=O)Nc2cc(C)ccc2C)c(C)n(C)c1C`: the survival is 66% (inactive).
The result for `Oc1ccccc1-c1nnc(SCc2ccccc2)o1` reads 103% (inactive); that for `COc1ccc(N2CCN(CCCNC(=O)c3cnn(-c4ccc(F)cc4)c3-n3cccc3)CC2)cc1`, 77% (inactive).
With `CCc1cccc(C)c1NS(=O)(=O)c1ccc(-n2cccn2)cc1` the figure was 128% (inactive); with `Cc1ccc(Cl)cc1N1CCN(S(=O)(=O)c2ccc3c(c2)CC(=O)N3C)CC1`, 113% (inactive); with `Cc1nc2c(C(=O)NCCc3ccc(Cl)cc3)cnn2c(C)c1Cc1ccc(F)cc1`, 73% (inactive).
Consider `O=C(Nc1cc(-c2nc3ccccc3o2)ccc1Cl)c1cccc2c(Cl)cccc12`, for which the survival was 64% (inactive).
Consider `CCOC(=O)c1c(NC(=O)COc2cccc(C(F)(F)F)c2)sc2c1CCC(C)C2` (centres undefined), for which the survival was 74% (inactive).
As to `CC(C)(C)OC(=O)N1CCC(c2c(C(=O)NC3CCN(Cc4ccccc4)CC3)cnn2-c2ccc(F)cc2F)CC1`, the survival is -4% (active).
For the compound `O=C(Nc1ccc(F)c(Cl)c1)N1CCN(C(=O)c2nsc3ccccc23)CC1`, the survival is 70% (inactive).
